ERp5 block = ERp5 (human) disulfide isomerase inhibition | 0.05% of 350,000 active | ERp5 insulin aggregation, absorbance 650 nm, 90 min | Q15084 | inhibition, % at 9.99 µM;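 active = mean replicate inhibition above about 25%, with every replicate also reaching it, limit read from the data, passing the limit was not always enough; inconclusive = only one of those two criteria met; inactive = neither criterion met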
PDI inh = PDI (human) enzyme inhibition | AID 588391 | PDI insulin aggregation turbidity, A650, 90 min | P07237 | 0.052% of 350,000 active | inhibition, % at 10 µM;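 active = mean inhibition across replicates of 30% or more, whatever share of single replicates reach that level; inconclusive = mean inhibition below 30% while every single replicate reaches 30%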
SIRT5 inh = sirtuin-5 (human) deacylase inhibition. Purified SirT5, succinyl-peptide AMC, trypsin-coupled fluorescence. inhibition, % at 15 µM. 1.1% of 330,000 active; in the data active = inhibition above about 15%; inconclusive = no clear call, values can overlap the other calls
Target sequence (Q9NXA8 whole entry, looked up): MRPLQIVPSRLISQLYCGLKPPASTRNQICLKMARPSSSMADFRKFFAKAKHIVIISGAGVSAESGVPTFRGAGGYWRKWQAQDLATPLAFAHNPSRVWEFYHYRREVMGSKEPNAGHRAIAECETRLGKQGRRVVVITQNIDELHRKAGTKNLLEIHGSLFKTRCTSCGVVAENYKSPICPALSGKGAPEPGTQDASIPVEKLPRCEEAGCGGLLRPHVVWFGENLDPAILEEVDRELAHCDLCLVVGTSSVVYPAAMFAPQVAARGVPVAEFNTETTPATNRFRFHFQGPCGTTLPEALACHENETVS
Rtt109 Vps75 = C. albicans Rtt109 histone acetyltransferase inhibition. Q5AAJ8. purified Rtt109/Vps75, ThioGlo CoA-SH fluorescence, 4 h. inhibition, % at 34.9 µM. 0.16% of 330,000 active;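 active = inhibition of at least 50% in every replicate; inconclusive = best replicate reaches 50% inhibition but some replicates fall short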
Target sequence (Q5AAJ8 whole entry, looked up): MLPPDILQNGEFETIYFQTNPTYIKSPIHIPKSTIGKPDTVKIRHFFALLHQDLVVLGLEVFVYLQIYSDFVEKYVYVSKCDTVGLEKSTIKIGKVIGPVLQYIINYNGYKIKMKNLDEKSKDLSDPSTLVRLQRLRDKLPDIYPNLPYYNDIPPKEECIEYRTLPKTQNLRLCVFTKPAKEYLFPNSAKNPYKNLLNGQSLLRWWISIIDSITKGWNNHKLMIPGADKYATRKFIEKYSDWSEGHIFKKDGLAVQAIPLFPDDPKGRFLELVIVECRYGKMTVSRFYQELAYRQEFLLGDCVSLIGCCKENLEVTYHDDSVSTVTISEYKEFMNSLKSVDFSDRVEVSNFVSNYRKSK
DENV2 CPE rescue = protects cells from dengue virus 2 cytopathic effect; CPE inhibition, % at 9.99 µM; DENV2-infected cells, cytopathic effect rescue, plate reader; 1.7% of 350,000 active; AID 651640; in the data active = CPE inhibition above about 20%, passing the limit was not always enough; inconclusive = no clear call, values can overlap the other calls; tested in BHK-21 cells
Numbers stand for hits; i = inactive; ? = inconclusive; nt = no result given; + = active, no number; ! = a repeat was not active. Rows were chosen to be rich in hits. Some 2.3% of all compounds tested hit in one or more screens of this group.

SMILES | ERp5 block | PDI inh | SIRT5 inh | Rtt109 Vps75 | DENV2 CPE rescue
C[C@@H]1CCCCO[C@@H](CN(C)Cc2ccc(C(=O)Nc3ccccc3N)cc2)[C@@H](C)CN([C@H](C)CO)C(=O)c2cc(NS(=O)(=O)c3cn(C)cn3)ccc2O1 | i | nt | i | nt | i
CO[C@@H]1CN(C)C(=O)c2cc(NS(=O)(=O)CC(F)(F)F)ccc2OC[C@H](C)N(C(=O)c2ccc3c(c2)OCO3)C[C@@H]1C | i | nt | nt | nt | i
Cc1noc(C)c1NC(=O)Nc1cccc2c1O[C@H](CN(C)Cc1ccc(C(=O)O)cc1)[C@H](C)CN([C@@H](C)CO)C2=O | i | nt | i | nt | 26
O=C1c2cccc([N+](=O)[O-])c2C(=O)N1c1cccnc1 | i | i | 20 | i | nt
C[C@@H]1CCCCO[C@H](CN(C)C(=O)Nc2ccc(C(F)(F)F)cc2)[C@H](C)CN([C@H](C)CO)C(=O)c2cc(NS(=O)(=O)c3cccs3)ccc2O1 | i | nt | i | nt | i
CCC(=O)Nc1ccc2c(c1)C(=O)N(C)[C@H]1CC[C@H](CC(=O)NC3CCCC3)O[C@H]1CO2 | i | nt | i | nt | i
CCC(=O)N1[C@H](CN(C)C(C)=O)[C@H](c2ccc(C3=CCCC3)cc2)[C@@H]1CO | i | nt | i | nt | i
C[C@@H]1CN([C@H](C)CO)C(=O)Cc2cc(NC(=O)Cc3ccccc3)ccc2O[C@H]1CN(C)Cc1ccc(Cl)c(Cl)c1 | i | nt | i | nt | 27
O=C(/C=C\Nc1ccccn1)c1ccc(Cl)cc1 | nt | i | nt | 62 | nt
O=C(Cc1ccc(Br)cc1)c1ccc(O)cc1O | nt | i | nt | i | nt
Cc1noc(C)c1S(=O)(=O)Nc1ccc2c(c1)C(=O)N([C@@H](C)CO)C[C@H](C)[C@@H](CN(C)S(=O)(=O)c1ccc(Cl)cc1)OCCCC[C@@H](C)O2 | i | nt | i | nt | i
CN1C(=O)[C@H]2[C@@H](/C=C/c3ccccc3)N3C(=O)CN(Cc4ccccc4)C(=O)[C@@]3(C)[C@H]2C1=O | i | i | nt | i | i
COc1ccc(CN(C)C[C@@H]2Oc3c(NC(=O)Nc4ccccc4)cccc3C(=O)N([C@H](C)CO)C[C@H]2C)cc1 | i | nt | i | nt | 30
O=C(NC[C@H]1[C@H](c2ccccc2)[C@H](CO)N1C(=O)Cc1ccncc1)C1CCC1 | i | nt | i | nt | i
COc1ccc(NC(=O)Nc2ccc3c(c2)C(=O)N([C@@H](C)CO)C[C@@H](C)[C@@H](CN(C)C(=O)Cc2ccccc2)OCCCC[C@H](C)O3)cc1 | i | nt | i | nt | i
N#Cc1cccc(-c2ccc(C3[C@@H]4CN(C(=O)c5cccnc5)C[C@H]3N4)cc2)c1 (stereo not given in full) | nt | nt | nt | nt | 84!
COc1ccc(CCNS(=O)(=O)c2cc3c4c(c2)CCN4C(=O)CC3)cc1OC | i | i | i | i | i
C[C@H]1CN([C@@H](C)CO)C(=O)c2cc(NC(=O)CCC(F)(F)F)ccc2O[C@H]1CN(C)S(=O)(=O)c1ccc(Cl)cc1 | i | nt | i | nt | 73
Cc1ccc(OCCCCNC(C)c2ccccc2)c(C)c1 (stereo not given) | i | i | i | i | 29
Cc1ccc(-c2cc(C(=O)N3CC4(C)CC3CC(C)(C)C4)no2)cc1 (stereo not given) | i | i | i | i | i
C[C@H]1CN([C@@H](C)CO)S(=O)(=O)c2ccc(C#Cc3ccncc3)cc2O[C@H]1CN(C)S(=O)(=O)c1ccc(F)cc1 | i | nt | i | nt | i
Cc1ccc(NC(=O)c2cc(N3C(=O)C=CC3=O)ccc2N2CCOCC2)cc1 | i | i | i | + | i
Cc1ccc(-c2ccc(CN3C(C(C)C)C(=O)N(Cc4cn(CCC5OCCO5)nn4)CCS3(=O)=O)cc2)c(C)c1 (stereo not given) | i | nt | 25.5 | nt | i
CCOc1ccccc1NC(=O)CN1c2cccc3cccc(c23)S1(=O)=O | i | i | 19 | i | i
C[C@@H]1CN([C@@H](C)CO)C(=O)c2cc(NC(=O)C3CC3)ccc2O[C@H]1CN(C)Cc1ccc(Oc2ccccc2)cc1 | i | nt | i | nt | 33
SMILES | ERp5 block | PDI inh | SIRT5 inh | Rtt109 Vps75 | DENV2 CPE rescue
COCCNC(=O)c1ccc2c(c1)NC(=O)CS2 | nt | i | nt | i | nt
COc1ccc(C(=O)Nc2ccc3c(c2)OC[C@@H](C)N(C(C)=O)C[C@@H](C)[C@@H](OC)CN(C)C3=O)cc1 | i | nt | i | nt | i
CCN1[C@H](C(=O)N2CCc3ccccc3C2)[C@@H](CO)[C@@H]2Cn3c(cccc3=O)[C@@H]21 | i | nt | i | nt | i
COc1ccccc1N(Cc1ccccc1)S(=O)(=O)c1cccc(C(=O)O)c1 | i | i | i | i | i
OC(CNc1nc(C(F)(F)F)nc2ccccc12)c1ccccc1 (stereo not given) | i | i | i | i | i
C[C@H]1CN([C@@H](C)CO)S(=O)(=O)c2ccc(/C=C/c3ccccc3)cc2O[C@@H]1CN(C)C(=O)c1ccc2c(c1)OCO2 | i | nt | i | nt | i
O=C(/C=C/c1ccc(F)cc1)c1cc(Br)ccc1O | i | i | 16 | i | i
O=C(c1cccc(F)c1)N1CC2(C1)[C@H](c1ccccc1)[C@@H](CO)N2C(=O)C1CCC1 | i | nt | i | nt | i
Cc1ccc([C@@H]2CC=C(C(=O)O)[C@H](c3ccc(Br)cc3)N2S(=O)(=O)c2ccccc2C)cc1 | i | i | i | i | 28
Cc1cc(C)cc(C(=O)N(C)C2CCCN(Cc3ccccc3F)C2)c1 (stereo not given) | i | i | i | i | i
Oc1ccc(-c2cnns2)c(O)c1 | i | i | 31 | i | i
C[C@H](CO)N1C[C@H](C)[C@H](CN(C)C(=O)Nc2ccc(F)cc2)Oc2ccc(NC(=O)Nc3ccc(F)cc3)cc2CC1=O | i | nt | i | nt | i
CN1CCN(C(=O)C[C@@H]2CC[C@@H]3[C@H](COC[C@H](O)CN3C(=O)C3CC3)O2)CC1 | i | nt | i | nt | ?
Cc1cc(NC(=O)CCC(=O)N(Cc2ccccc2)C(C(=O)NC2CCCC2)c2ccco2)no1 (stereo not given) | i | i | 78 | i | i
C[C@@H]1CN([C@@H](C)CO)C(=O)Cc2cc(NC(=O)Nc3ccc(F)cc3)ccc2O[C@H]1CN(C)C(=O)Nc1ccc2c(c1)OCO2 | i | nt | i | nt | i
O=C(NNc1ccccc1)C(=O)NNS(=O)(=O)c1ccc(CCCl)cc1 | i | i | i | 65 | i
O=S(=O)(c1cccc(F)c1)N1CC[C@@H]2[C@H]1c1cc(-c3cccc(F)c3)ccc1N[C@@H]2CO | nt | nt | nt | nt | 52
Nc1c(Cl)cc(-c2csc(N3CCCC3c3nc4cc(Cl)c(Cl)cc4n3CCCO)n2)cc1Cl (stereo not given) | i | i | i | i | i
COc1ccc2c3c(n(C)c2c1)[C@H](CO)NCC31CCN(Cc2ccccc2F)CC1 | nt | nt | nt | nt | 31
CCOC(=O)c1c(NC(N)=O)sc(C)c1C | nt | i | nt | i | nt
C[C@@H]1CN([C@@H](C)CO)C(=O)c2cc(NC(=O)c3ccncc3)ccc2O[C@H]1CN(C)C(=O)NC1CCCCC1 | i | nt | i | nt | 35
O=C(C[C@H]1CC[C@@H](NC(=O)c2ccncc2)[C@H](CO)O1)NCC1CC1 | i | nt | i | nt | i
CC(C)NC(=O)Nc1ccc2c(c1)C(=O)N([C@H](C)CO)C[C@@H](C)[C@H](CN(C)Cc1ccc(C(F)(F)F)cc1)OCCCC[C@@H](C)O2 | i | nt | i | nt | 32
CSC1=NSC2=NC(=O)/C(=C/c3coc4ccc(O)cc4c3=O)C(=N)N12 | i | i | 21 | i | nt
Cc1noc(C)c1NC(=O)Nc1ccc2c(c1)C(=O)N([C@@H](C)CO)C[C@@H](C)[C@H](CN(C)S(=O)(=O)c1ccc(Cl)cc1)O2 | i | nt | i | nt | 28
O=C(NCC[C@H]1CC[C@@H](NC(=O)C2CCC2)[C@@H](CO)O1)c1cnccn1 | i | nt | i | nt | i

High-throughput results from PubChem BioAssay.
